Only some compounds are listed: those with a hit (about 1.2% of all), similar ones and a draw of the others.
MEX-5 binding – MEX-5 zinc finger RNA-binding disruptors – biochemical, C. elegans, fluorescence polarization, MLPCN library, primary screen. 300,000 compounds, 0.38% hits. MEX-5/FITC-TCR2 RNA binding; hits give low values. Zinc finger protein mex-5 (Caenorhabditis elegans), Q9XUB2. activity score (negative = inhibition of binding), % at 10 µM. AID 1832, 2009;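 active = inhibition past about -25% in most replicates, and total fluorescence under double the plate's negative control median, limit read from the data; inconclusive = replicates evenly split on the limit, or fluorescence at least double controls; inactive = too little inhibition in most replicates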
Target sequence (Q9XUB2 whole entry, looked up): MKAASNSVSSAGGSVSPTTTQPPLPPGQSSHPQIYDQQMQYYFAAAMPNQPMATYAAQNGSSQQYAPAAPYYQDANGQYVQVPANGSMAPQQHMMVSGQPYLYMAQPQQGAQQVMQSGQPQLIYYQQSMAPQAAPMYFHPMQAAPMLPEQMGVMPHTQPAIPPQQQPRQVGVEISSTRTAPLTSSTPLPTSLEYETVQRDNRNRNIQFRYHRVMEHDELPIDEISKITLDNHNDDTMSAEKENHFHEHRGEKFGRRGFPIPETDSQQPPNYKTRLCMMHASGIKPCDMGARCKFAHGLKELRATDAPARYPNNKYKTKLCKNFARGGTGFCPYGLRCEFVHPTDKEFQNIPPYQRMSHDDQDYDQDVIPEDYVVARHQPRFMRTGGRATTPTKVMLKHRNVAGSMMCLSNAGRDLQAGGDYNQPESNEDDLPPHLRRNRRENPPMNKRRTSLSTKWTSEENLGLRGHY
E coli Lon inh – inhibitors of E. coli Lon protease, primary screen, biochemical, fluorescence polarization; P0A9M0; purified E. coli Lon protease; inhibition, % at 7.94 µM; 360,000 compounds, 0.42% hits; AID 602123, 2011; in the data active = inhibition above about 13%, passing the limit was not always enough
Bcl-xL primary – inhibitors of human Bcl-xL, primary screen, biochemical, fluorescence polarization, HTS | 320,000 compounds, 0.7% hits | GST-Bcl-xL / FITC-Bim BH3 peptide fluorescence polarization | AID 2129, 2009 | Bcl-2-like protein 1 (Homo sapiens), Q07817 | inhibition, % at 10.9 µM;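 active = inhibition above the mean of all tested compounds plus 3 SD, cutoff set per campaign, cut at about 30% in these data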;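 note: inhibitors lower millipolarization by displacing the labeled peptide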
Target sequence (Q07817 whole entry, looked up): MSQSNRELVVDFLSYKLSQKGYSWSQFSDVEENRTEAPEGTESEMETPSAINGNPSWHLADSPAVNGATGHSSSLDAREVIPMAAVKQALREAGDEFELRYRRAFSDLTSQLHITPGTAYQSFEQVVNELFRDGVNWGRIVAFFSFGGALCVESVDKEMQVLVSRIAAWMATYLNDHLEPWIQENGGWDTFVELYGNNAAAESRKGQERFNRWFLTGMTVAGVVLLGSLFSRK
Keap1 Nrf2 FP – Keap1-Nrf2 protein-protein interaction inhibitors, primary screen, biochemical, fluorescence polarization, single point; Keap1 Kelch-Nrf2 peptide fluorescence polarization, 1536-well; inhibition, % at 9.4 µM; 340,000 compounds, 0.15% hits; AID 504523, 2011; in the data active = inhibition above about 12%; inconclusive = no clear call, values can overlap the other calls; inactive = below about 7.3%;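 note: human Keap1 Kelch domain with fluorescein labeled Nrf2 9mer peptide probe; higher means more block of Keap1 binding to Nrf2 peptide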
C-LANA FP – inhibitors of KSHV C-LANA binding to DNA, primary screen, biochemical, fluorescence polarization, FAM-LBS DNA, MBP-C-LANA, single point; Kaposi's sarcoma herpesvirus LANA C-terminal domain (residues 932-1162) DNA binding; inhibition, % at 9 µM; 340,000 compounds, 0.078% hits; AID 504423, 2011;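 active = highest replicate inhibition at or above 60% at 9 µM, even if other replicates fall short; inactive = all replicates below 60% inhibition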
GLD-1 RNA inh – GLD-1/TGE RNA complex disruptors, primary screen, biochemical, fluorescence polarization; purified GLD-1 + fluorescein TGE RNA; inhibition, % at 5.96 µM; 320,000 compounds, 0.44% hits; AID 2280, 2010;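 active = percent inhibition above a per-plate cutoff, the plate mean of test compounds plus 3 SD, cut at about 30% in these data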
Each line names hits and unclear results; the compound was inactive in the other large screens.

N#CC12CNCC1CN=N2 (stereo not given)	none
CN1CC(C#N)C2(O)c3ccccc3CCC2C1 (stereo not given)	none
CC[C@@H](CO)NC(=O)[C@@H]1C=C2c3cccc4[nH]cc(c34)C[C@H]2N(C)C1	none (no result: MEX-5 binding, Bcl-xL primary, GLD-1 RNA inh)
O=c1[nH]c(=O)n(CCc2ccc(F)cc2)c(O)c1C=NCCCn1ccnc1	MEX-5 binding -40
Cc1ccccc1-n1c(O)c(/C=N/Nc2nc3c(c(=O)n(C)c(=O)n3C)n2C)c(=O)[nH]c1=S	none
CCN(c1ccc(C(O)(C(=O)OC)C(F)(F)F)cc1)S(=O)(=O)c1ccc(C)cc1 (stereo not given)	none
CCOc1ccc(-n2c(O)c(/C=C3\C=Nc4ccccc43)c(=O)[nH]c2=O)cc1	Bcl-xL primary 78
COc1ccc(N/N=C/c2c(O)n(-c3cccc(C)c3)c(=O)[nH]c2=O)cc1	Bcl-xL primary 40
Cc1cccc(-n2c(O)c(/C=N/Nc3nc4c(c(=O)n(C)c(=O)n4C)n3C)c(=O)[nH]c2=S)c1	MEX-5 binding -47
COc1ccc(P2(=O)Nc3ccccc3N2)cc1	MEX-5 binding -36, Bcl-xL primary 62
COc1ccc(OC)c(N2C(=O)NC(=O)/C(=C/c3ccc([N+](=O)[O-])s3)C2=O)c1	MEX-5 binding -42
COc1cc(O)c(C(=O)O)c(-c2cc(O)c(O)cc2C)c1	MEX-5 binding -62
CN1/C(=C\C=C\C2=[N+](C)c3ccc4ccccc4c3C2(C)C)C(C)(C)c2ccccc21	Bcl-xL primary 190, GLD-1 RNA inh 179 (no result: MEX-5 binding, E coli Lon inh, Keap1 Nrf2 FP, C-LANA FP)
O=C1NC(=S)N(c2ccc(F)cc2)C(=O)/C1=C/c1ccco1	MEX-5 binding -94, Bcl-xL primary 79 (no result: E coli Lon inh, Keap1 Nrf2 FP, C-LANA FP)
COCCCn1c(N)c(C(=O)OCCOC)c2nc3ccccc3nc21	none
CC(C)C[C@H]1C(=O)N2CCC[C@H]2[C@]2(O)O[C@](NC(=O)[C@@H]3C=C4c5cccc6[nH]cc(c56)C[C@H]4N(C)C3)(C(C)C)C(=O)N12	Bcl-xL primary 149, Keap1 Nrf2 FP 34, C-LANA FP 67, GLD-1 RNA inh 118 (no result: MEX-5 binding)
Fc1ccc(NC(=S)N2Cc3ccccc3-n3nncc3C2)cc1	none (no result: MEX-5 binding, Bcl-xL primary, Keap1 Nrf2 FP, C-LANA FP, GLD-1 RNA inh)
Cc1cccc(N2C(=O)NC(=O)/C(=C/c3ccc([N+](=O)[O-])o3)C2=O)c1	Bcl-xL primary 33 (no result: MEX-5 binding, E coli Lon inh, Keap1 Nrf2 FP, C-LANA FP)
CCOC(=O)c1c(NS(=O)(=O)c2ccccc2)n(CCCOC)c2nc3ccccc3nc12	MEX-5 binding -26
Cc1nonc1OCCNCCNc1ccc([N+](=O)[O-])c2cccnc12	MEX-5 binding -27
CC1CCC2C(C)C(=O)OC3OC4(C)CCC1C32OO4 (stereo not given)	none
Cc1ccsc1/C=C1\C(=O)NC(=S)N(C)C1=O	none
COC(=O)C1=C(c2cccc(OCc3ccccc3)c2)C[C@@H]2CC[C@H]1N2C(=O)NCc1ccccc1OC	none (no result: MEX-5 binding)
CS(=O)(=O)c1ccc(C(=O)N2CCC(C(=O)O)(c3ccccc3)CC2)cc1	none
O=C(N/N=C/c1c(O)n(-c2ccccc2)c(=S)[nH]c1=O)c1ccccc1	none
Cc1nc2c(=O)n(C)c(=O)nc-2n(C)n1	none
COc1ccc2c(c1)c(C(=O)O)c(C)n2CC(C)C	none
O=c1[nH]c(=O)n(CCC2=CCCCC2)c(O)c1C=NCCCn1ccnc1	none
O=C(N/N=C/c1c(O)n(C2CC2)c(=S)[nH]c1=O)c1ccccc1O	MEX-5 binding -60
O=C1NC(=O)N(c2ccc(Cl)cc2)C(=O)/C1=C\c1ccc(Sc2nc3ccccc3[nH]2)o1	Bcl-xL primary 59
Cc1ccc(/C=C2\C(=O)NC(=S)N(c3cccc(F)c3)C2=O)o1	none
CCCCCCn1c(O)c(C=Nc2ccccc2N2CCOCC2)c(=O)[nH]c1=S	MEX-5 binding -31 (no result: Keap1 Nrf2 FP, C-LANA FP)
COc1ccc(/C=C2\C(=O)NC(=S)N(C)C2=O)cc1C	Keap1 Nrf2 FP 47
Oc1ccc(CC2CC3CCN2CC3)cc1O (stereo not given)	none
CCCCn1c(O)c(C(=O)/C=C/c2ccc3c(c2)OCO3)c(=O)[nH]c1=O	MEX-5 binding -36
COc1ccccc1-n1c(O)c(/C=C2\C=Nc3ccccc32)c(=O)[nH]c1=O	MEX-5 binding -35
Cn1c(=O)c2c(nc(-c3ccc(N(CCCl)CCCl)cc3)n2C)n(C)c1=O	none (no result: MEX-5 binding, Bcl-xL primary, GLD-1 RNA inh)
CN1C(=O)C(=Cc2cn(CC(=O)N3CCCC3)c3ccccc23)C(=O)N(C)C1=O	MEX-5 binding inconclusive
COC(=O)C1=C(c2cc3ccccc3o2)C[C@@H]2CC[C@H]1N2C(=O)NCc1ccccc1	none
CN1C(=O)C(=Cc2cn(CC(=O)N3CCCCC3)c3ccccc23)C(=O)N(C)C1=O	MEX-5 binding -36
O=c1c2ccccc2nc(Cc2ccccc2)n1-c1ccc(O)cc1	none
Cc1ccccc1-n1c(O)c(/C=N/NC(=O)c2ccccc2O)c(=O)[nH]c1=S	MEX-5 binding -29
Cc1cccc(N2C(=O)NC(=O)/C(=C\C=C\c3ccco3)C2=O)c1	none
COc1ccc(N/N=C/c2c(O)n(-c3ccc(C)c(C)c3)c(=O)[nH]c2=O)cc1	Bcl-xL primary 51
COc1ccc(OC(=O)N(C)C[C@@H]2OCc3cnnn3CCCC(=O)N([C@@H](C)CO)C[C@H]2C)cc1	none (no result: MEX-5 binding, Bcl-xL primary, Keap1 Nrf2 FP, C-LANA FP, GLD-1 RNA inh)
CS(=O)(=O)c1ccc(C2=C(CNC(=O)c3cccnc3)[C@H]3CC[C@@H](C2)N3Cc2ccccc2)cc1	none (no result: MEX-5 binding, Bcl-xL primary, Keap1 Nrf2 FP, C-LANA FP, GLD-1 RNA inh)
Cc1ccc(-n2c(O)c(/C=N/Nc3ccccc3)c(=O)[nH]c2=O)cc1C	none (no result: E coli Lon inh, Keap1 Nrf2 FP, C-LANA FP)
Cc1ccc(N2C(=O)NC(=O)/C(=C\c3cc(C)n(-c4cc(C(=O)O)cc(C(=O)O)c4)c3C)C2=O)cc1	none
Cc1ccc(N2C(=O)NC(=O)/C(=C\c3cc(C)n(-c4ccc(C(=O)O)cc4)c3C)C2=O)cc1	MEX-5 binding -35
CCn1nc(-c2ccccc2)nc2c(=O)n(C)c(=O)nc1-2	MEX-5 binding inconclusive, E coli Lon inh 83, Bcl-xL primary 136, GLD-1 RNA inh 128
CC1=C(C)CC2(C(=O)NC(=S)NC2=O)C(C)C1 (stereo not given)	none (no result: MEX-5 binding, Bcl-xL primary, Keap1 Nrf2 FP, C-LANA FP, GLD-1 RNA inh)
COCCCNC(=O)c1c(N)n(Cc2ccco2)c2nc3ccccc3nc12	Bcl-xL primary 49, GLD-1 RNA inh 47 (no result: Keap1 Nrf2 FP, C-LANA FP)
Oc1ccc(C[C@H]2NCCc3cc(O)c(O)cc32)cc1O	MEX-5 binding -81 (no result: Bcl-xL primary, GLD-1 RNA inh)
Nc1c(C(=O)NCC2CCCO2)c2nc3ccccc3nc2n1Cc1ccco1 (stereo not given)	Bcl-xL primary 57, GLD-1 RNA inh 35

Assay outcomes (PubChem BioAssay)
